Measurements as given in article PMC5540273 (PLoS ONE, 2017).

Assays:
Settings in all cases: concentration: 1 μM, replicates: in singlicate; n = 1
NDR1 = test system: T1, NDR1
T1 construct: gene STK38

NDR2 = test system: NDR2
NEK10 = test system: NEK10
NEK11 = test system: NEK11
NEK1 = test system: NEK1
NEK2 = test system: NEK2
NEK3 = test system: NEK3
NEK4 = test system: NEK4
NEK5 = test system: NEK5
NEK6 = test system: NEK6
NEK7 = test system: NEK7
NEK9 = test system: NEK9
NIK = test system: T2, NIK
T2 construct: gene MAP3K14

NIM1 = test system: T3, NIM1
T3 construct: gene MGC42105

NLK = test system: NLK
OSR1 = test system: T4, OSR1
T4 construct: gene OXSR1

PAK1 = test system: PAK1
PAK2 = test system: PAK2
PAK3 = test system: PAK3
PAK4 = test system: PAK4
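Further: KINOMEscan kinase panel screen.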

Compound | %Inh (NDR1) | %Inh (NDR2) | %Inh (NEK10) | %Inh (NEK11) | %Inh (NEK1) | %Inh (NEK2) | %Inh (NEK3) | %Inh (NEK4) | %Inh (NEK5) | %Inh (NEK6) | %Inh (NEK7) | %Inh (NEK9) | %Inh (NIK) | %Inh (NIM1) | %Inh (NLK) | %Inh (OSR1) | %Inh (PAK1) | %Inh (PAK2) | %Inh (PAK3) | %Inh (PAK4)
COC(=O)c1c(-c2ccccc2)c2cc(OC)ccc2c(=O)n1Cc1ccccc1 | 0% | 3% | 0% | 0% | 7% | 9% | 16% | 11% | 0% | 0% | 0% | 7% | 0% | 0% | 0% | 0% | 31% | 27% | 44% | 9%
Cl.NC(=O)c1cccc(Nc2nccc(Nc3ccc(Oc4cccc(Cl)c4)c(Cl)c3)n2)c1 [GW659008] | 0% | 0% | 0% | 0% | 0% | 0% | 0% | 1% | 32% | 0% | 16% | 3% | 27% | 29% | 21% | 8% | 9% | 9% | 33% | 0%
Fc1cc(Cl)ccc1Nc1ccnc2cc(-c3ccc(CN4CCCCC4)o3)ccc12 [GW560116] | 9% | 18% | 5% | 4% | 0% | 0% | 0% | 0% | 4% | 0% | 0% | 0% | 10% | 0% | 16% | 0% | 2% | 5% | 0% | 0%
O=C(Nc1n[nH]c2nc(-c3nccs3)c(Br)cc12)C1CCCC1 [SB-742609] | 0% | 0% | 15% | 0% | 0% | 0% | 14% | 38% | 0% | 0% | 5% | 0% | 33% | 0% | 31% | 7% | 16% | 21% | 17% | 0%
O=C(Nc1n[nH]c2cc(-c3cccc(F)c3F)ccc12)C1CC1 [SB-733894] | 5% | 0% | 0% | 0% | 0% | 5% | 39% | 3% | 0% | 0% | 7% | 0% | 0% | 0% | 72% | 0% | 3% | 41% | 2% | 12%
Cn1ccc2ncnc(Oc3ccc(NC(=O)Nc4ccccc4)cc3)c21 | 9% | 0% | 18% | 0% | 0% | 3% | 12% | 0% | 0% | 0% | 0% | 0% | 6% | 0% | 11% | 0% | 10% | 17% | 40% | 10%
CCCc1ccc(S(=O)(=O)NC2CCN(c3ccnc(Nc4ccc(F)cc4)n3)C2)cc1 (centres unmarked) [GSK1379715] | 0% | 0% | 3% | 1% | 88% | 0% | 4% | 5% | 10% | 0% | 0% | 0% | 23% | 18% | 0% | 17% | 0% | 2% | 3% | 0%
COc1ccc(Nc2nccc(-c3cccc(NC(=O)c4cc5cc(F)ccc5[nH]4)c3)n2)cc1 [GSK1229782] | 0% | 34% | 40% | 16% | 12% | 3% | 12% | 9% | 29% | 1% | 0% | 21% | 50% | 13% | 9% | 18% | 36% | 35% | 13% | 22%
CS(=O)(=O)c1ccc(-c2c(-c3ncn[nH]3)sc(N3CCOCC3)c2C#N)cc1 | 18% | 0% | 36% | 0% | 4% | 0% | 40% | 0% | 7% | 31% | 0% | 0% | 0% | 21% | 0% | 0% | 2% | 10% | 6% | 5%
Cc1csc(-c2nc(Nc3ccncc3)c3ccccc3n2)n1 [GW869640] | 27% | 25% | 17% | 9% | 0% | 0% | 19% | 28% | 0% | 4% | 0% | 16% | 32% | 40% | 64% | 17% | 12% | 56% | 28% | 9%
